Experimental data as given in PubChem BioAssay (NCI).
Compounds without any hit were thinned out: in the full panel of roughly 83,000, 20% have a hit.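 Assay: single dose, 48 h. Readout: percent growth (0 = no net growth; negative = cell death). Active: <10.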 A number with no mark means an inactive call. The source made the active and inactive calls.

What was measured:
Experiment in all cases: NCI-60 one-dose screen, 48 h (100 = growth as untreated, 0 = no growth, -100 = all killed)
Settings in all cases: 10 µM unless noted
[1] = tested on: SK-MEL-2 melanoma
[2] = tested on: SN12C renal
[3] = tested on: UO-31 renal
[4] = tested on: TK-10 renal
[5] = tested on: ACHN renal
[6] = tested on: CAKI-1 renal
[7] = tested on: A498 renal
[8] = tested on: CCRF-CEM leukemia
[9] = tested on: MOLT-4 leukemia
[10] = tested on: SR leukemia
[11] = tested on: RPMI-8226 leukemia
[12] = tested on: OVCAR-4 ovarian
[13] = tested on: SK-OV-3 ovarian
[14] = tested on: IGROV1 ovarian
[15] = tested on: OVCAR-3 ovarian
[16] = tested on: HS 578T breast
[17] = tested on: NCI/ADR-RES ovarian
[18] = tested on: OVCAR-8 ovarian
[19] = tested on: OVCAR-5 ovarian

SMILES | growth [1] | growth [2] [%] | growth [3] [%] | growth [4] [%] | growth [5] [%] | growth [6] [%] | growth [7] [%] | growth [8] | growth [9] | growth [10] | growth [11] [%] | growth [12] [%] | growth [13] | growth [14] [%] | growth [15] | growth [16] [%] | growth [17] | growth [18] [%] | growth [19] [%]
CCOC(=N)CC(=O)Nc1cccc(C)c1Cl | 118% | 98.6 | 70.5 | 113 | 105 | 93.7 | 120 | 109% | 108% | 105% | 107 | 106 | 97.7% | 104 | 104% | 105 | 97.7% |  | 
CCOC(=O)CSCCC#N | 105% | 97.9 | 98.8 | 101 | 95.2 | 96 | 83.1 | 102% | 91.5% | 94.2% | 106 |  | 92.5% | 107 | 111% | 107 | 100% | 96.8 | 85
NC(=O)NCCO | 108% | 101 | 94.1 | 96.5 | 107 | 95.2 | 77.1 | 85% | 96.3% | 96.2% | 101 | 110 | 110% | 105 | 106% |  | 97.7% | 99.8 | 106
C1=NCCc2ccccc21 | 99.7% | 102 | 84.3 | 119 | 101 | 99.7 | 59.9 | 96.8% | 101% | 97% | 99 | 98.7 | 93% | 105 | 100% | 83.8 | 106% | 99.1 | 105
CCOC(=O)c1cc(Cl)c(O)c(Cl)c1 | 106% | 107 | 92.3 | 108 | 103 | 109 | 104 | 90.8% | 89.6% |  | 101 | 120 | 109% | 96.8 | 115% | 109 | 111% | 100 | 108
Cc1ccc(NC(=S)N2CCOCC2)cc1C | 100% | 99.4 | 66.3 | 103 | 99.2 | 101 | 105 | 109% |  | 108% | 102 | 102 | 97.9% | 103 | 104% | 94.7 | 110% | 104 | 102
CC(=O)c1cccc(NS(=O)(=O)c2ccc(C)cc2)c1 | 77.9% | 89.1 | 77 | 90.3 | 106 | 81.6 |  | 84% |  | 36.6% | 86.6 | 79 | 101% | 62.8 | 70.9% | 86.9 | 50.5% | 90.1 | 92.8
CCCCCCCCCCC(=O)CCCCCCCCCC | 111% | 102 | 85.8 | 98.8 | 96.7 | 95 | 107 | 90% | 92% |  | 98.8 | 103 | 92.1% |  | 118% | 114 | 100% | 109 | 103
CC(C)C(C)(C)C(=O)C(C)(C)C(C)(C)C | 99.9% | 98.2 | 95.5 | 96.2 | 99.3 | 104 | 83.9 | 107% |  | 100% | 96.1 | 117 | 82.8% | 105 | 80.3% | 93.9 | 104% | 99.1 | 97.5
ON1CCCC1 | 106% | 102 | 95.5 | 94 | 109 | 92.9 |  |  | 81% | 90.3% | 88.2 |  | 102% | 108 | 112% |  | 102% | 103 | 103
Cc1c(Cl)cccc1NC(=S)NC(=O)c1ccccc1 | 96% | 98.6 | 85.5 | 93.5 | 113 | 79.4 |  | 95.3% | 83.9% | 88.4% | 73.6 |  | 95.2% | 118 | 103% | 109 | 104% | 92.2 | 109
CC(C)=CCC[C@@H](C)[C@H]1CC[C@@]2(C)C3=C(CC[C@]12C)[C@@]1(C)CC[C@H](O)C(C)(C)[C@@H]1CC3 | 118% | 102 | 111 | 112 | 101 | 99.1 | 114 |  | 99% | 93.4% | 102 | 105 | 108% | 115 | 122% |  | 110% | 102 | 107
O=S(=O)(O)c1ccc(O)c(C2CCCCC2)c1 | 102% | 105 | 91 | 95 | 105 | 94.4 |  | 110% |  | 98.3% | 105 | 94.4 | 97.1% | 107 | 113% | 116 | 118% | 102 | 
COc1cc(C(=O)NC(=S)NCc2ccncc2)cc(OC)c1OC | 89.5% | 102 | 77.4 | 103 | 94.2 | 91.4 |  | 99.5% | 86.1% | 74.2% | 97.2 |  |  | 107 | 105% | 106 | 98.2% | 103 | 107
O=Cc1ccc(F)cc1 | 129% | 98 | 82 | 113 | 95.6 | 88.4 | 103 |  | 110% | 111% | 105 | 106 | 109% | 95.2 | 111% |  | 107% | 103 | 102
NC(=O)OCCO | 100% | 105 | 87.7 | 98.8 | 113 | 99.6 |  | 99.5% | 97.7% | 94.5% | 104 | 109 | 105% | 108 | 102% | 99.2 | 105% | 104 | 107
COC1OC(C(COC(C)=O)OC(C)=O)C(OC(C)=O)C(OC(C)=O)C1OC(C)=O (stereo not given) | 113% | 107 | 83.8 | 107 | 95.3 | 96.2 |  | 104% | 93.5% | 87.3% | 98.7 | 107 | 110% | 104 | 118% | 129 | 105% | 103 | 89.7
O=C(c1ccccc1)c1ccc(-c2ccc(O)cc2)cc1 | 59.1% | 83.2 | 45.2 | 68.7 | 50.4 | 103 | 65.1 | 60.7% |  | 177% |  | 45.6 | 93.4% | 25.9 | 85.8% | 104 | 44.5% | 82.8 | 108
CN(C)Cc1ccccn1 | 107% | 100 | 87.8 | 105 | 102 | 96.8 |  |  | 107% |  | 90.9 | 106 | 112% | 102 | 117% | 114 | 103% | 101 | 
CSc1nc2[nH]ncc2c(=O)[nH]1 | 111% | 101 | 101 | 104 | 110 | 103 | 75.4 | 118% |  | 95% |  | 123 | 107% | 112 | 97.3% | 92 | 99.1% | 106 | 97.7
Cc1cccc2ccccc12 | 106% | 100 | 86.8 | 103 | 99.7 | 91.6 |  | 102% |  |  | 101 |  | 103% | 112 | 110% | 107 | 99.6% | 100 | 104
CCN(CC)CCN1CNC(=S)NC1 | 95.1% | 98.4 | 83.7 | 103 | 102 | 106 | 105 | 97.8% |  | 96.4% | 99.2 | 109 | 108% | 113 | 109% | 105 | 106% | 112 | 107
CCOC(C=O)OCC | 102% | 102 | 94.4 | 93.1 | 112 | 97.8 |  | 99.1% | 85.2% | 89.9% | 99.1 | 114 | 106% | 108 | 109% | 109 | 107% | 102 | 102
N#C/C(=C\c1ccc(C#N)cc1)C(=O)c1ccccc1 | 101% | 95.7 | 89.1 | 132 | 101 |  | 118 | 92.9% |  |  |  | 98.7 | 109% |  | 105% | 116 | 98.7% | 101 | 104
COC1OC(C(O)C(O)CO)C(O)C(O)C1O (stereo not given) | 99.5% | 94.1 | 97.1 | 107 | 101 | 95.6 |  | 95.4% | 105% | 97.7% | 93.3 | 109 | 95.6% | 103 | 109% | 109 | 106% | 105 | 88.7
CS(=O)(=O)c1ccc(/C=C\C(=O)O)cc1 | 109% | 103 | 83.5 | 101 | 108 | 98.2 | 48.6 | 101% | 111% | 62.3% |  | 98.2 | 106% | 120 | 102% | 81.7 | 104% |  | 105
O=C(CC(CC(=O)c1ccccc1)c1ccccn1)c1ccccc1 | 106% | 92.6 | 68.6 | 123 | 97.8 |  | 94.2 | 103% | 102% | 92.9% | 96.8 | 105 | 104% | 96.8 | 106% | 84.8 | 97.4% | 101 | 105
CC(=O)OC(C)c1cccc(C#N)c1 (stereo not given) | 110% | 99.1 | 85.1 | 110 | 113 | 101 |  | 97.7% | 102% | 104% | 102 | 109 | 93.8% | 115 | 111% | 106 | 106% | 103 | 
COc1cc2c(c(OC)c1OC)-c1ccc(SC)c(=O)cc1[C@@H](NC1OC(CO)C(O)C(O)C1O)CC2 (stereo not given in full) | 4.69% (active) | 33.6 | 34.4 | 42.1 | 27.2 | 18.7 |  | 4.92% (active) | 1.36% (active) | -22.4% (active) | 19.7 | 68.3 | 1.33% (active) | 14.8 | -15.5% (active) |  | 7.19% (active) |  | 
CC(=O)c1cccc(N(C)S(=O)(=O)c2ccc(C)cc2)c1 | 94.2% | 103 | 82.2 | 90.4 | 107 | 101 |  | 97.7% |  | 44.7% | 102 | 87.7 | 109% | 82.5 | 105% | 102 | 82.4% | 101 | 90.7
